Measurements reported in ChEMBL document CHEMBL3433997, “St. Jude Leishmania screening dataset” (2016).

Experiments:
Format in all cases: functional
[1] = target: Solute carrier family 2, facilitated glucose transporter member 1 (Homo sapiens) (UniProt P11166); assay: ST_JUDE_LEISH: Cytotoxicity at 2uM final concentration against transgenic Leishmania Mexicana promastigotes LmGLUT1 that are glucose transport deficient and complemented with the human glucose transporter GLUT1. Activity is measured by DNA content using SYBR green in vitro
[2] = target: Hexose transporter 1 (Plasmodium falciparum) (UniProt O97467); assay: ST_JUDE_LEISH: Cytotoxicity at 2uM final concentration against transgenic Leishmania Mexicana promastigotes LmPfHT that are glucose transport deficient and complemented with the Plasmodium falciparum hexose transporter. Activity is measured by DNA content using SYBR green in vitro
[3] = target: Glucose transporter (Leishmania mexicana) (UniProt O61059); assay: ST_JUDE_LEISH: Cytotoxicity at 2uM final concentration against transgenic Leishmania Mexicana promastigotes LmGT2 that are glucose transport deficient and complemented with the L. Mexicana glucose transporter 2. Activity is measured by DNA content using SYBR green in vitro

Sequence of Solute carrier family 2, facilitated glucose transporter member 1 (Homo sapiens) (P11166 whole entry): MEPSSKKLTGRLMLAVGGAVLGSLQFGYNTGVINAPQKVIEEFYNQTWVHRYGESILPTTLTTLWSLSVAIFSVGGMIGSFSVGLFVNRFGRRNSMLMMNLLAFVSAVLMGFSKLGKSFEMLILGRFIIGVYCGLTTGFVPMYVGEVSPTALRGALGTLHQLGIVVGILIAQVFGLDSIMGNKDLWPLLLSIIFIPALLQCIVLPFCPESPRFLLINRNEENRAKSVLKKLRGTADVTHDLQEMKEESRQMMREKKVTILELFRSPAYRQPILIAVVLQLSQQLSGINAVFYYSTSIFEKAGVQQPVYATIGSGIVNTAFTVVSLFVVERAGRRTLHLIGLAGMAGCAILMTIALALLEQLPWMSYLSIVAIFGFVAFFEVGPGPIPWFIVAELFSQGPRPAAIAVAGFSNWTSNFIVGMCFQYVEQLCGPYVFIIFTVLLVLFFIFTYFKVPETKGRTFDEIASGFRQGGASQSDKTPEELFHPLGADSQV

`COc1ccc2nccc([C@@H](O)CN3CCC(NCc4cc5cc([N+](=O)[O-])ccc5[nH]4)CC3)c2c1` showed an inhibition [1] of 8.79%, an inhibition [2] of 6.38% and an inhibition [3] of 4.29%.

For `COc1cc2nc(N3CCC(CNC(=O)c4ccc(-c5ccc(C(=O)N(C)C)cc5C)cc4)CC3)nc(N3CCN(C)CC3)c2cc1OC`, the inhibition [1] was -0.31%, the inhibition [2] was 0.88% and the inhibition [3] was 1.23%.

`Cc1ccc(Nc2nc(C)cc(N3CCN(c4ccccc4)CC3)n2)cc1` showed an inhibition [1] of 5.18%, an inhibition [2] of 5.92% and an inhibition [3] of 2.13%.

`Fc1cc(Cl)ccc1Nc1ccnc2cc(-c3scnc3CNCCN3CCOCC3)ccc12` gave an inhibition [1] of 2.02%, an inhibition [2] of 1.16% and an inhibition [3] of 0.33%.

`COc1ccc2c(=O)ccn(CCN3CCC(NCc4ccc5c(n4)NC(=O)CS5)CC3)c2c1` showed an inhibition [1] of 3.6%, an inhibition [2] of 2.3% and an inhibition [3] of 3.24%.

In the case of `COc1ccccc1NC(=S)N/N=C/c1ccc(O)cc1O`, the inhibition [1] is reported as 1.28%, the inhibition [2] is reported as 6.07% and the inhibition [3] is reported as 0.42%.

Work on `CCOc1cc(Cc2cnc(N)nc2N)cc(OCC)c1OCCCCC(=O)OC` yielded an inhibition [1] of 4.55%, an inhibition [2] of 0.23% and an inhibition [3] of 0.19%.

`CNC(=O)C1Cc2c([nH]c3cc(Br)ccc23)C2(CCN(CCc3ccccc3)CC2)N1` (stereo unspecified) showed an inhibition [1] of 2.01%, an inhibition [2] of 0.63% and an inhibition [3] of 1.83%.

Work on `COc1ccc2nccc([C@@H](O)CN3CCC(NCCOc4c(C)cccc4F)CC3)c2c1` yielded an inhibition [1] of 5.89%, an inhibition [2] of 3.49% and an inhibition [3] of 4.05%.

In the case of `CC(C)(C)c1ccc(S(=O)(=O)Nc2ccccc2N2CCOCC2)cc1`, the inhibition [1] is reported as 6.54%, the inhibition [2] is reported as 4.11% and the inhibition [3] is reported as 0.2%.

In the case of `CCOC(=O)CCCc1cc(NC2CCN(C)CC2)nc(Nc2ccc(OC)cc2)n1`, the inhibition [1] is reported as -0.13%, the inhibition [2] is reported as 0.24% and the inhibition [3] is reported as 1.72%.

`O=C(O)c1ccc(-c2cnc3ccc(NC4CCC(O)CC4)nn23)cc1` (stereo unspecified) showed an inhibition [1] of 0.42%, an inhibition [2] of 0.39% and an inhibition [3] of -0.34%.
